Test results published in ChEMBL document CHEMBL4296182, “CO-ADD screening of NIH NCI Diversity Set V”.
For part of these data: Potency and affinity values are given separately.

How the values were obtained:
Staphylococcus aureus = assay: Antibacterial activity against Staphylococcus aureus MRSA ATCC 43300 (CO-ADD:GP_020); MIC in CAMBH media using NBS plates, by Resazurin F(560/590); assay type: functional; conditions: Concentration 20 uM, ASSAY_TEST Inhibition of Bacterial Growth, detection method Resazurin, Fluorescence (ex560/em590), MEDIA CAMHB, plate type 384well, CORNING #3640, time 18 hr
Acinetobacter baumannii = assay: Antibacterial activity against Acinetobacter baumannii ATCC 19606 (CO-ADD:GN_034); MIC in CAMBH media using NBS plates, by Resazurin F(560/590); assay type: functional; conditions: Concentration 20 uM, ASSAY_TEST Inhibition of Bacterial Growth, detection method Resazurin, Fluorescence (ex560/em590), MEDIA CAMHB, plate type 384well, CORNING #3640, time 18 hr
Escherichia coli = assay: Antibacterial activity against Escherichia coli ATCC 25922 (CO-ADD:GN_001); MIC in CAMBH media using NBS plates, by Resazurin F(560/590); assay type: functional; conditions: Concentration 20 uM, ASSAY_TEST Inhibition of Bacterial Growth, detection method Resazurin, Fluorescence (ex560/em590), MEDIA CAMHB, plate type 384well, CORNING #3640, time 18 hr
Klebsiella pneumoniae = conditions: Concentration 20 uM; ASSAY_TEST Inhibition of Bacterial Growth; detection method Absorption (OD600); MEDIA CAMHB; plate type 384well; NBS; CORNING #3640; time 18 hr
Candida albicans = conditions: 20 µM
Cryptococcus neoformans = conditions: Concentration 20 uM; ASSAY_TEST Inhibition of Fungal Growth; detection method Resazurin; Absorption (OD600-OD570); plate type 384well; NBS; CORNING #3640

| SMILES | Inhibition (Staphylococcus aureus) [%] | Inhibition (Acinetobacter baumannii) [%] | Inhibition (Escherichia coli) [%] | Inhibition (Klebsiella pneumoniae) [%] | Inhibition (Candida albicans) [%] | Inhibition (Cryptococcus neoformans) [%] |
| --- | --- | --- | --- | --- | --- | --- |
| CCCn1cnc2c(S)nc(N)nc21 | 0.53 | -16.82 | 10 | 2.88 | -1.47 | -9.79 |
| CC(=O)C1C=CC(C)(C(=O)O)C2C=C(C)C(=O)C(C)(O)C12 (centres undefined) | 4.72 | 16.27 | 8.25 | 21.21 | 1.75 | -4.78 |
| COCCn1c2nc(=O)n(-c3ccccc3)c(=O)c-2nc2ccccc21 | 12.62 | -2.61 | 6.79 | 23.4 | 1.39 | 4.88 |
| Cc1nc(N)nc(Nc2ccc(C#N)cc2)c1Br | 13.25 | -2.28 | 22.67 | 5.37 | 0.12 | -9.52 |
| Nc1c(Cl)ncnc1NCCO | -0.51 | -7.14 | 3.3 | 8.13 | 2.14 | -0.36 |
| Cc1cc(=O)oc2cc(OS(C)(=O)=O)ccc12 | -6.24 | -3.66 | 13.01 | 7.19 | 0.46 | -11.39 |
| Nc1cc2c3c(cccc3c1)C(=O)N(CCN1CCCC1)C2=O | 23.19 | 9.76 | 2.48 | 19.29 | -1.62 | -3.61 |
| O=C(Nc1ccc(Cl)c(Cl)c1)c1ccc(Cl)c(Cl)c1 | 18.37 | 5.32 | 2.55 | 6.19 | -2.44 | -2.12 |
| C#CCOCC1CN(c2ccccc2)C(=O)O1 (centres undefined) | -1.12 | 12.08 | 6.4 | 9.96 | 6.35 | -15.19 |
| O=[N+]([O-])c1ccc2c3ccccc3[s+]([O-])c2c1 (centres undefined) | 5.76 | 5.87 | 8.3 | 9.17 | 6.79 | -11.15 |
| Sc1nc2c[nH]c(S)nc-2n1 | 21.94 | -11.86 | 14.36 | 15.98 | 5.35 | -7.36 |
| CCCc1nc2c(=O)n(C)c(=O)n(C)c2[nH]1 | 14.39 | -13.67 | 8.23 | 14.55 | 2.02 | -4.69 |
| COc1ccccc1C1OC2=Nc3cc([N+](=O)[O-])ccc3NC2=C1O (centres undefined) | 8.5 | -1.62 | 2.79 | 1.15 | 0.19 | -4.37 |
| CCCNC(=O)c1ccc(Cl)cc1Cl | 12.41 | -15.87 | 4.4 | 8.05 | 0.63 | -4.71 |
| CC1=CC2C(C(O)CC3(C)C2CC(C)C32OCOC23COCO3)C2(C)C/C(=C/O)C(=O)C=C12 (centres undefined) | 18.36 | -11.09 | 9.35 | 4.64 | 15.1 | -16.69 |
| COc1c(O)ccc2c1CN1CCc3cc4c(cc3C1C2)OCO4 (centres undefined) | 12.64 | 10.47 | 3.09 | 10.21 | -2.64 | -12.68 |
| COC(=O)Cc1[nH]c(Cl)nc1C(N)=O | -16.49 | -11.06 | -2.69 | 2.53 | 1.21 | 7.24 |
| CCc1noc2cc(-c3ccccc3)n(C)c(=O)c12 | -11.16 | 2.9 | -6.9 | 8.09 | 1.75 | -7.67 |
| C1=CC2(C=C1)OC21CCC2(C=CC3(C2)OC3C2CCCCC2)CC1 (centres undefined) | -4.93 | 2.41 | 4.97 | -0.69 | 1.23 | -15.19 |
| c1coc(CNc2[nH]cnc3nncc2-3)c1 | 12.65 | -12.11 | 11.54 | 7.55 | 0.96 | -6.46 |
| CC(=O)[C@H]1CC[C@H]2[C@@H]3CCC4=CC(=O)C=C[C@]4(C)[C@H]3C(=O)C[C@]12C | 11.15 | -7.04 | -4.55 | 23.74 | 4.8 | -6.32 |
| CN(C)c1ncnc2c1ncn2-c1ccccc1 | -6.98 | -8.04 | 0.85 | 6.41 | 1.36 | -5.49 |
| Br.C=CC1CN2CCC1CC2C(O)c1ccnc2ccc(OC)cc12 (centres undefined) | -3.41 | 0.49 | 16.29 | 15.08 | -0.01 | 7.91 |
| Cc1cc(O)c(C(C)C)cc1NC(=O)Nc1cccc2ccccc12 | -3.74 | -15.42 | 2.96 | 4.38 | 8.57 | -2.63 |
| CCc1ccc(CCN2C(=O)c3ccccc3C2=O)nc1 | 9.03 | 4.62 | -1.52 | 17.62 | 2.59 | -6.09 |

| SMILES | Inhibition (Staphylococcus aureus) [%] | Inhibition (Acinetobacter baumannii) [%] | Inhibition (Escherichia coli) [%] | Inhibition (Klebsiella pneumoniae) [%] | Inhibition (Candida albicans) [%] | Inhibition (Cryptococcus neoformans) [%] |
| --- | --- | --- | --- | --- | --- | --- |
| Cn1nc(SCc2ccccc2)c(=O)n(C(c2ccccc2)c2ccccc2)c1=O | 19.74 | -15.03 | 11.55 | 5.74 | 11 | -0.62 |
| NC(=O)/C(=C\c1ccncc1)c1cccc2ccccc12 | 3.23 | -18.71 | 6.96 | 13.72 | -4.11 | -6.45 |
| COC(=O)c1cc(C)c(C)cc1NC1OC(CO)C(O)C1O (centres undefined) | -3.53 | 7.51 | -12.77 | 12.31 | 6.05 | -3.92 |
| COc1cc2oc3cc(C)oc(=O)c3c2cc1OC | 14.15 | 0.41 | 8.42 | 14.11 | 1.88 | -16.92 |
| Cc1ccc(/C=C2\CCOC2=O)cc1 | 9.11 | -13.71 | 3.05 | 29.06 | 11.6 | 1.19 |
| CCOc1cc2c(Cl)ncnc2c(OCC)c1OCC | 4.34 | -8.17 | 3.68 | 0.85 | 2.82 | -6.05 |
| COc1cc2c(O)cc(C(=O)O)c(-c3cc(OC)c(OC)c(OC)c3)c2cc1OC | 5.82 | -7.99 | 8.13 | 8.82 | -0.33 | -9.59 |
| Oc1ccc(Cc2ccc(Cl)cc2)c(O)c1 | 10.37 | -6.86 | 10.87 | 7.26 | -0.85 | -7.42 |
| Oc1ccc(/C=C\c2cnccn2)cc1 | 3.99 | -7.27 | 16.94 | 16.23 | 1.24 | -11.21 |
| NC(=O)C1=CC2C3C=CC2(O)C(=O)OC3O1 (centres undefined) | -0.72 | 9.98 | -7.05 | 15.67 | 3.39 | 2.22 |
| CC(=O)Nc1c(C)cc(OCC(=O)O)cc1C | 2.34 | -5.79 | 3.28 | 20.93 | 1.74 | -9.89 |
| Cc1ccc(NC(=O)N2CCCCC2)cc1[N+](=O)[O-] | 0.24 | -10.39 | 3.85 | 3.41 | 6.56 | -11.71 |
| Oc1ccc(N/C(S)=N/c2ccccc2)cc1 | -2.99 | 11.99 | -4.05 | 4.37 | 4.77 | 2.65 |
| [O-][n+]1nc2ccccc2c2ccccc21 | 3.86 | -1.94 | -9.04 | 13.55 | 6.35 | 8.25 |
| C#CC(C)OCC1CNC(=S)O1 (centres undefined) | 8.34 | 0.13 | 10.24 | 3.71 | 4.06 | 15.9 |
| CCOC(=O)c1nnsc1-c1ccc(-c2snnc2C(=O)OCC)cc1 | 4.36 | 3.04 | -11.2 | 29.27 | 6.68 | -3.34 |
| O=C(O)c1ccc(OCCOc2ccccc2)cc1 | -1.13 | -7.25 | 7.53 | 15.54 | 7.45 | -11.92 |
| COc1ccc2c(c1)CCN1C2CCN2C(=O)CCC21 (centres undefined) | -11.91 | -4.71 | -9.16 | 7.62 | 3.14 | -4.03 |
| CC(=O)OC1CCC2(C)C(=CCC3C2CCC2(C)C3CC3OC4(CCC(C)CN4)C(C)C32)C1 (centres undefined) | -5.01 | -6.15 | 18.44 | 9.38 | 6.33 | 14.75 |
| N#CCCCCN1CCCC1 | 4.35 | -8.73 | 3.27 | 18.95 | -1.32 | -2.95 |
| NCC(=O)c1cccc2ccc[n+]([O-])c12 | 9.77 | 5.17 | 0.84 | 20.91 | 0.31 | -8.51 |
| CCOC(=O)c1nc(O)c2c3c(sc2n1)CCCC3 | 16.28 | -13.3 | 15.58 | 5.02 | 10 | -8.42 |
| Oc1ccccc1/N=C/c1c(O)ccc2ccccc12 | 7.8 | -11.56 | 8.07 | 1.58 | 52.3 | 25.14 |
| Clc1ccc(Oc2nc3c(Cl)cccc3s2)cc1Cl | 12.48 | 12.9 | 4.52 | 1.06 | 1.36 | -15.72 |
